This note sets out measurements from PubChem BioAssay AID1851 (National Center for Advancing Translational Sciences (NCATS), 2009).

Screen size: about 16,000 compounds; about 2,600 (16%) were called active. Another 20% or so got no clear call; they are omitted. A selection follows. Unmarked numbers belong to inactive results. Calls come from the whole dose curve; as a rule, active = well fitted curve in the direction sought with a large enough effect; inconclusive = small, poorly fitted or top-dose-only effect, or effect the other way; inactive = no such curve, though single readings can be large or run the other way.
% is set by controls: 0 for no effect and ±100 for the full control effect.

Sequence of Cytochrome P450 2D6 (Homo sapiens) (P10635 whole entry, looked up): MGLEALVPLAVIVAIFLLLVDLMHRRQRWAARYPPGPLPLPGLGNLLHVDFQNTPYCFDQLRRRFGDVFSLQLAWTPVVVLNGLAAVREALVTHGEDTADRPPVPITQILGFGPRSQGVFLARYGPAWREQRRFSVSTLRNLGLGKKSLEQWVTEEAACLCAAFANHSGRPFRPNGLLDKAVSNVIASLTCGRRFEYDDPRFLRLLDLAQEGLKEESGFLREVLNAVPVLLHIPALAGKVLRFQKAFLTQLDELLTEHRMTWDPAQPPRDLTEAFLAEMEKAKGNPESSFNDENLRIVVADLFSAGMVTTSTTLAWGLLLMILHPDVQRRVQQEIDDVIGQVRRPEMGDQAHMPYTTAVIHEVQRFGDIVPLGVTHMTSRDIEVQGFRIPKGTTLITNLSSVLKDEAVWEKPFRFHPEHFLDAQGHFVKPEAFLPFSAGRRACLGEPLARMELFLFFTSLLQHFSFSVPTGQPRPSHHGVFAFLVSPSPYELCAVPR

The assay concerns the target Cytochrome P450 2D6 (Homo sapiens) (UniProt P10635). Briefly: Cytochrome panel assay with activity outcomes. To be noted: recombinant CYP, pro-luciferin dealkylation, luminescence, p450-cyp2d6; series mostly up to 57.1 µM; activity, negative = inhibition: at the top concentration.
With `CSC1=N/C(=C\c2ccc(Br)o2)C(=O)S1`, the “activity, negative = inhibition” value is 1.51%. For orientation: AC50 means the concentration giving half of the maximal activity seen. With `CC1CC2(CCCCC2)N2C(=O)C(=O)c3cccc1c32` (centres undefined), the AC50 was 7.94 µM (active). `Cc1cc2nc(CCN(C(=S)NCC(C)C)C3CCCC3)[nH]c2cc1C`: the AC50 was 1.12 µM (active).

On to `CCCNC(=O)OC[C@@H]1O[C@H](CCO/N=C(\C)CCN2CCCc3nc(C)c(C)cc32)C=C[C@@H]1Oc1ccc(OC)cc1`, for which the activity, negative = inhibition was -18.3% [at 11.4 µM]. Still for that read-out and setting: as for `N#CC(c1ccccc1F)(c1ncc(C(F)(F)F)cc1Cl)N1CCOCC1` (centres undefined), the figure is -15.7%. Turning to `CS(=O)(=O)N1CCN(c2ccc([N+](=O)[O-])c(NCc3ccccc3)c2)CC1`, the “activity, negative = inhibition” value is -25.9%.

For the compound `Nc1[nH]c(=O)nc2c1ncn2[C@H]1O[C@@H](CO)[C@@H](O)[C@@H]1O`, the “activity, negative = inhibition” value was 7.59% [at 11.4 µM]. On to `O=C(NC1CCCCC1)C(c1cccs1)N(C(=O)C(F)(F)F)c1ccccc1` (centres undefined), for which the AC50 was 10 µM (active).

Consider `Cn1cccc1C(=O)N1CCC2(CCCN(c3cccc(-c4ccccc4)c3)C2)CC1`, for which the AC50 result is “inactive”. On to `CC(C)c1ccc(NC(=O)N(CCc2nc3ccccc3[nH]2)C2CCCC2)cc1`, for which the AC50 was 2.51 µM (active). In the case of `O=C(O)c1c[nH]c2c(ccc3[nH]cc(C(=O)O)c(=O)c32)c1=O`, the activity, negative = inhibition is -3.58% [at 11.4 µM]. Still for that read-out and setting: as for `Cc1ccc(-c2nn(-c3ccccc3)cc2/C=N/NS(=O)(=O)c2ccccc2)cc1`, the figure is -8.24%.

Consider `COc1cccc(CNCCc2c[nH]c3ccccc23)c1OCc1ccccc1F`, for which the AC50 is 0.282 µM (active). For `Cc1ccc(CSc2nnc3c(n2)OC2(Nc4ccccc4-3)C(=O)Nc3ccc(F)cc32)cc1` (centres undefined), the AC50 is 25.1 µM (active). With `Cc1cc2nc(SCCOC(=O)Nc3ccc(Cl)cc3)nc(C)c2cc1C`, the AC50 is 8.91 µM (active). For `CCn1nnnc1SCC(=O)NC1CCCC1`, the “activity, negative = inhibition” value is -28.2%. In the case of `CC(=O)Nc1ccc([N+](=O)[O-])cn1`, the “activity, negative = inhibition” value was 21.1%.

For the compound `COCC(=O)N(C)c1nnc(-c2ccc([N+](=O)[O-])cc2)s1`, the “activity, negative = inhibition” value is 6.42%. As for `C=CCn1c(=O)c2c(nc(Br)n2Cc2ccccc2Cl)n(C)c1=O`, the “activity, negative = inhibition” value was -6.43%.

For the compound `O=C1[C@H]2CCn3c(=O)n(-c4ccccc4)c(=O)n3[C@H]2[C@H](O)[C@H]2O[C@@H]12`, the activity, negative = inhibition is -6.63% [at 11.4 µM]. The same measure, in the same setting: then `Cc1nc2cnc(Oc3cccc(Cl)c3)nc2n(C2CC2)c1=O`, with -1.54%; and `C/C(=N\Nc1nnc(-c2ccccc2)c(-c2ccccc2)n1)c1cccc([N+](=O)[O-])c1`, with -29.2%.

`O=C1C2CCCN2c2ccc(S(=O)(=O)N3CCOCC3)cc2N1Cc1cccc(C(F)(F)F)c1` (centres undefined): the “activity, negative = inhibition” value is -28.2%.

For `CCCCOC1(c2ccccc2)OC(=O)c2ccccc21` (centres undefined), the “activity, negative = inhibition” value is -1.34%. Take `Cn1c(OCc2ccc3c(c2)OCO3)nc2c1c(=O)n(Cc1ccc(Cl)c(Cl)c1)c(=O)n2C`: the AC50 is 5.01 µM (active). As for `COC(=O)CSc1ccc2nnc(-c3ccc(F)cc3)n2n1`, the “activity, negative = inhibition” value is 17.6%. Still for that read-out and setting: then `COC(=O)C(Cc1c[nH]c2ccccc12)NC(=O)C(C)C` (centres undefined), with -4.41%. As to `CC(C)NC(=O)C(C)n1cccc1C(=O)c1ccccc1` (centres undefined), the “activity, negative = inhibition” value was 1.03%. Same read-out and setting: then `CC(C)CCN1CC(C(=O)N2CCN(c3ccc(F)cc3)CC2)CC1=O` (centres undefined), with -1.61%; and `COc1cccc2c1C(=O)c1c(O)c3c(c(O)c1C2=O)C[C@](O)(C(=O)CO)C[C@H]3O[C@@H]1C[C@H](N)[C@H](O)[C@H](C)O1`, with -14.4% [at 25.6 µM]. Still for that read-out and setting: as for `O=c1c2c(n3cnnc3n1-c1ccccc1)-c1ccccc1CC21CCCCC1`, the figure is -2.53%.

`N[C@@H](COP(=O)(O)O)C(=O)O`: the “activity, negative = inhibition” value was 13.7%. For `CN(C/C=C\c1ccccc1)Cc1cccc2ccccc12`, the AC50 was 0.251 µM (active). With `Cc1ccc2c(c1)NCC(C(=O)NC1CCCCC1)O2` (centres undefined), the “activity, negative = inhibition” value is -7.97%. On the same count and under the same terms, as for `C=C(C)C1Cc2nc(N)nc(C)c2C1` (centres undefined), the figure is 4.24%; as for `CCC(CC)C(=O)c1c[nH]c(C(=O)NCCCN2CCOCC2)c1`, -6.79%. Same read-out and setting: then `CC(C)(C)c1ccc(OCC(=O)N/N=C/c2cc(Br)ccc2OC(=O)c2ccco2)cc1`, with 28.3%; and `Cc1c(Cl)cccc1NC(=O)CC1NCCNC1=O` (centres undefined), with -1.15%. The same measure, in the same setting: as for `O=c1c(-c2ccccc2)nc2cnc(N3CCOCC3)nc2n1CCc1ccccc1`, the figure is -5%. As for `Cc1nn(C)cc1C(=O)NNC(=S)Nc1ccccc1`, the “activity, negative = inhibition” value was -1.67%. Same read-out and setting: as for `N=c1ccn2c(n1)O[C@H]1[C@@H](OP(=O)(O)O)[C@H](CO)O[C@H]12`, the figure is 10.3% [at 11.4 µM]; as for `O=C1NC(c2ccc(Br)cc2)Nc2sc3c(c21)CCC3` (centres undefined), -19.6%. On the same count and under the same terms, then `Nc1ccc(N=Nc2ccc(-c3ccc(O)cc3)cc2)c2ccc(S(=O)(=O)O)cc12`, with 3.2% [at 11.4 µM]; and `CCNC(=O)C1CC(=O)OC12CCCCC2` (centres undefined), with 20.8%; and `Nc1nc(Nc2ccccc2)nc2c1ncn2[C@@H]1O[C@@H](CO)[C@H](O)[C@@H]1O`, with 10.4%. The same measure, in the same setting: then `CN(C)CCn1c(CO)nc2c1c(=O)n(C)c(=O)n2C`, with -1.53% [at 11.4 µM]. On to `CCCn1c(=O)c2c(ncn2C)n(CCC)c1=O`, for which the “activity, negative = inhibition” value was 2.92%. Same read-out and setting: then `CN(C)S(=O)(=O)Oc1cccc(C(=O)Nc2ccccc2Cl)c1`, with -10.3%. As for `CCn1cc(C(=O)O)c(=O)c2cc(F)c(N3CCNCC3)nc21`, the activity, negative = inhibition is 6.39% [at 25.6 µM].
